From ChEMBL document CHEMBL1961873, “Compounds: GSK PKIS; Assays: Nanosyn kinase panel” (2012)

Assays:
[1] = target: Calcium/calmodulin-dependent protein kinase type II subunit alpha (Homo sapiens) (UniProt Q9UQM7); conditions: at 1 µM;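 note: reported value is a mean percent inhibition of CAMK2A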
[2] = target: Calcium/calmodulin-dependent protein kinase type II subunit delta (Homo sapiens) (UniProt Q13557); conditions: at 0.1 µM
[3] = target: Calcium/calmodulin-dependent protein kinase type II subunit delta (Homo sapiens) (UniProt Q13557); conditions: at 1 µM
[4] = target: T1, Calcium/calmodulin-dependent protein kinase type IV (Homo sapiens) (UniProt Q16566); conditions: at 0.1 µM
T1 sequence (whole entry): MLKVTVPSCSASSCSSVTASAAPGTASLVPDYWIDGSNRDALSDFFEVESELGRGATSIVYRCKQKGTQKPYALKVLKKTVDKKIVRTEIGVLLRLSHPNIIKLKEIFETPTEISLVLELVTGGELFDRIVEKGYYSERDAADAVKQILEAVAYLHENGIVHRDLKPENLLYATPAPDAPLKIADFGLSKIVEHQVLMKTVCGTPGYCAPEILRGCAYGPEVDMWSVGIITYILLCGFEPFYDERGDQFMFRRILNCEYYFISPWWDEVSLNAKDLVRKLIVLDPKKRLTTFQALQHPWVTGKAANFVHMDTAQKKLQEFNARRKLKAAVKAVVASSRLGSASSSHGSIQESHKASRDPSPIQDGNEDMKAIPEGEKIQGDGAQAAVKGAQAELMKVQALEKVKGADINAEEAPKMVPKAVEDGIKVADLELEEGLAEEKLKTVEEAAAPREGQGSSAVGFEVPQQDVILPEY

[5] = target: T1, Calcium/calmodulin-dependent protein kinase type IV (Homo sapiens); conditions: at 1 µM
[6] = target: T2, Serine/threonine-protein kinase Chk1 (Homo sapiens) (UniProt O14757); conditions: at 0.1 µM
T2 sequence (whole entry): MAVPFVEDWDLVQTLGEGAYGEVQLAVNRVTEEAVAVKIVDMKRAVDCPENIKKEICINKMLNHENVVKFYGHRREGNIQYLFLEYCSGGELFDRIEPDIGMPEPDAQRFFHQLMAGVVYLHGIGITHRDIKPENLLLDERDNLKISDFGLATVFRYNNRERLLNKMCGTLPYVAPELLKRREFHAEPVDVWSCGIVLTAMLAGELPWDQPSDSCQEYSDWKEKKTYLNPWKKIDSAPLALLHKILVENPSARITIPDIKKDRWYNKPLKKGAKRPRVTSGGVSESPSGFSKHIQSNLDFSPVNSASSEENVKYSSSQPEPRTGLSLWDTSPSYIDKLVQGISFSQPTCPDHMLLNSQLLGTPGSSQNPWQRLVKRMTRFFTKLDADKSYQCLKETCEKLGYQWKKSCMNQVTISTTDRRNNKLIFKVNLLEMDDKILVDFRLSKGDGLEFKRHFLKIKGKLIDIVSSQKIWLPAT

[7] = target: T2, Serine/threonine-protein kinase Chk1 (Homo sapiens); conditions: at 1 µM
[8] = target: Serine/threonine-protein kinase Chk2 (Homo sapiens) (UniProt O96017); conditions: at 0.1 µM
[9] = target: Serine/threonine-protein kinase Chk2 (Homo sapiens) (UniProt O96017); conditions: at 1 µM
[10] = target: Death-associated protein kinase 1 (Homo sapiens) (UniProt P53355); conditions: at 0.1 µM
[11] = target: Death-associated protein kinase 1 (Homo sapiens) (UniProt P53355); conditions: at 1 µM
[12] = target: T3, Serine/threonine-protein kinase DCLK2 (Homo sapiens) (UniProt Q8N568); conditions: at 0.1 µM
T3 sequence (whole entry): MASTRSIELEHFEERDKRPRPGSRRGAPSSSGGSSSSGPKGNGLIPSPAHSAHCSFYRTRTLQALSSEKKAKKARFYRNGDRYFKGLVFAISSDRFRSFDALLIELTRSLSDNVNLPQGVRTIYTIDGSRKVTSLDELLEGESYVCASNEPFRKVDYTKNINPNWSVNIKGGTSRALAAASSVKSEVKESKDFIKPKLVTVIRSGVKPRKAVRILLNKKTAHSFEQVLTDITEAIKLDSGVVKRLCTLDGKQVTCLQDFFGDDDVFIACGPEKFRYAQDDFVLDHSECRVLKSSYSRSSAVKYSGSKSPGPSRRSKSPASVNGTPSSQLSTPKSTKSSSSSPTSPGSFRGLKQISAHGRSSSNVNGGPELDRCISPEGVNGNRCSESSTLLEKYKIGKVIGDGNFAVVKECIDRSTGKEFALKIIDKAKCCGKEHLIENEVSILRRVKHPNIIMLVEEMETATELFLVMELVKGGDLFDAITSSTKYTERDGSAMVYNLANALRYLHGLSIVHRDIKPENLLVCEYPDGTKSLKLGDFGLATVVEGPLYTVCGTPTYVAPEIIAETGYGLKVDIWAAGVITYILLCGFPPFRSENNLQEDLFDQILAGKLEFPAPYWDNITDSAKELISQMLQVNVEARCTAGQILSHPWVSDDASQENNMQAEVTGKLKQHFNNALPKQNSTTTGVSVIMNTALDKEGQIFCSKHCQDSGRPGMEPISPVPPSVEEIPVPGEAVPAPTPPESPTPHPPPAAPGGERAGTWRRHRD

[13] = target: T3, Serine/threonine-protein kinase DCLK2 (Homo sapiens); conditions: at 1 µM
[14] = target: MAP kinase-activated protein kinase 2 (Homo sapiens) (UniProt P49137); conditions: at 0.1 µM
[15] = target: MAP kinase-activated protein kinase 2 (Homo sapiens) (UniProt P49137); conditions: at 1 µM
[16] = target: MAP kinase-activated protein kinase 3 (Homo sapiens) (UniProt Q16644); conditions: at 0.1 µM
[17] = target: MAP kinase-activated protein kinase 3 (Homo sapiens) (UniProt Q16644); conditions: at 1 µM
[18] = target: Serine/threonine-protein kinase MARK1 (Homo sapiens) (UniProt Q9P0L2); conditions: at 0.1 µM
[19] = target: Serine/threonine-protein kinase MARK1 (Homo sapiens) (UniProt Q9P0L2); conditions: at 1 µM
[20] = target: MAP/microtubule affinity-regulating kinase 3 (Homo sapiens) (UniProt P27448); conditions: at 0.1 µM;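 note: mean percent inhibition of MARK3 kinase activity, measured within the GSK PKIS screening panel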
MAP/microtubule affinity-regulating kinase 3 (Homo sapiens), sequence (P27448 whole entry, looked up): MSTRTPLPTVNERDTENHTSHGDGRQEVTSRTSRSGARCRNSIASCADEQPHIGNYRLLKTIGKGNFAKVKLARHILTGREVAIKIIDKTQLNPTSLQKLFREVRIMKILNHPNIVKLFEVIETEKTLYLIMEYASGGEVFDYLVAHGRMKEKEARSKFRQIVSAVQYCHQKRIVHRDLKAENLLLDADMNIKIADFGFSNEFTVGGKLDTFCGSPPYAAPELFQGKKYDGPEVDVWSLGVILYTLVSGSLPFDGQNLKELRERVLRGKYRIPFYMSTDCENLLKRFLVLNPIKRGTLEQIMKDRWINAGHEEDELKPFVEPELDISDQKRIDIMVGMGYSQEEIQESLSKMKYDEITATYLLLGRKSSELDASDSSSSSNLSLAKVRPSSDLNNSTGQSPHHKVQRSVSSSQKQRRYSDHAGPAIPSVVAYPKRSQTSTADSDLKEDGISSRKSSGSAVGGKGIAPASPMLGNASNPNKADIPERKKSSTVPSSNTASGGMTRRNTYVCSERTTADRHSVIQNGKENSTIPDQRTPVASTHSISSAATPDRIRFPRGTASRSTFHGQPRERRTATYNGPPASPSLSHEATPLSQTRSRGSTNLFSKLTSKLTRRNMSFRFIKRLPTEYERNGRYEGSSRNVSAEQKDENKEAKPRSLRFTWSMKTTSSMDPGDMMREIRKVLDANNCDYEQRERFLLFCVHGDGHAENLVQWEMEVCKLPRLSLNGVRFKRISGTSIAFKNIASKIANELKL

Serine/threonine-protein kinase Chk2 (Homo sapiens), sequence (O96017 whole entry): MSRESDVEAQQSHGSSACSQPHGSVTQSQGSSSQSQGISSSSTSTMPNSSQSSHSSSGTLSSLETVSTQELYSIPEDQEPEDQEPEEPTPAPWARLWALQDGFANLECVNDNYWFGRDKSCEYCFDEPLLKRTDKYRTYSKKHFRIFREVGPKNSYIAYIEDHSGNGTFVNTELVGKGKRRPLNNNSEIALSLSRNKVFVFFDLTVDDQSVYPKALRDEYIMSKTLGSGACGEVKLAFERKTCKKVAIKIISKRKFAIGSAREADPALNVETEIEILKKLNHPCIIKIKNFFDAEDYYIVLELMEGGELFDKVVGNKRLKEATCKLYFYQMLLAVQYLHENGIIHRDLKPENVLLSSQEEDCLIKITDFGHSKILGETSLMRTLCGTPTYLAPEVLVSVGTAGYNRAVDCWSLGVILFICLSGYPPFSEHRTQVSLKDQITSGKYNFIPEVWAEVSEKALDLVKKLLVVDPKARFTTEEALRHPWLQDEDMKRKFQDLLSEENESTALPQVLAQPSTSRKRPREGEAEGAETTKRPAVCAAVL
Serine/threonine-protein kinase MARK1 (Homo sapiens), sequence (Q9P0L2 whole entry, looked up): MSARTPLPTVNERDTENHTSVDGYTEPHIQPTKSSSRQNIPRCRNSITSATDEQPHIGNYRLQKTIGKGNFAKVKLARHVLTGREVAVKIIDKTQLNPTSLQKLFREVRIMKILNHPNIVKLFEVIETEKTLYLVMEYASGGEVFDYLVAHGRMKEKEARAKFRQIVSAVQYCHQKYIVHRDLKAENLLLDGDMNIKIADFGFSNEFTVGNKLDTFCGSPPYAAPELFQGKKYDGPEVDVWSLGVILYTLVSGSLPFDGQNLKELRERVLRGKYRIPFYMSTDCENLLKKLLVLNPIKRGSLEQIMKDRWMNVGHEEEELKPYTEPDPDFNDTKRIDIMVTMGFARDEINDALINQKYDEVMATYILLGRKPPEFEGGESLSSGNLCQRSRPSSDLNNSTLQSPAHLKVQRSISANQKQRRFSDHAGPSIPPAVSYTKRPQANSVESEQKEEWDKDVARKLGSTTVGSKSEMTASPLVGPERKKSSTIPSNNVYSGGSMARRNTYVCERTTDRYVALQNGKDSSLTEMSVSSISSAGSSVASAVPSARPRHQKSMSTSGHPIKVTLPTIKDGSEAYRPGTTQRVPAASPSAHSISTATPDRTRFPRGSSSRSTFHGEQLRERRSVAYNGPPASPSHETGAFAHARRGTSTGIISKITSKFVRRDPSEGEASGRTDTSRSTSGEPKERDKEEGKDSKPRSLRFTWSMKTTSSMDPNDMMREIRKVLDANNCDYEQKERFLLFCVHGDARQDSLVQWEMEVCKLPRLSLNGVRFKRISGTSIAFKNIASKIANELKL
MAP kinase-activated protein kinase 2 (Homo sapiens), sequence (P49137 whole entry, looked up): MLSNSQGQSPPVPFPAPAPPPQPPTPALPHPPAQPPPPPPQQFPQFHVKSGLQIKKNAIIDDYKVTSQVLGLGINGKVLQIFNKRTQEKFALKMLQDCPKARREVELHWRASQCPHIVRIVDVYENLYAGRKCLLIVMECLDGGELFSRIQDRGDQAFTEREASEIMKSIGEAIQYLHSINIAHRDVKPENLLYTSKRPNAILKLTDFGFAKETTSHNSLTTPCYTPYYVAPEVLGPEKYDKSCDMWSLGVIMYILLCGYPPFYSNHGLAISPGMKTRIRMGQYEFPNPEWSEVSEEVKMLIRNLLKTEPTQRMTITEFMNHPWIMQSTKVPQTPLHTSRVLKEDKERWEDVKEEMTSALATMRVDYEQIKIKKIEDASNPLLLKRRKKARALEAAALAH
Calcium/calmodulin-dependent protein kinase type II subunit alpha (Homo sapiens), sequence (Q9UQM7 whole entry): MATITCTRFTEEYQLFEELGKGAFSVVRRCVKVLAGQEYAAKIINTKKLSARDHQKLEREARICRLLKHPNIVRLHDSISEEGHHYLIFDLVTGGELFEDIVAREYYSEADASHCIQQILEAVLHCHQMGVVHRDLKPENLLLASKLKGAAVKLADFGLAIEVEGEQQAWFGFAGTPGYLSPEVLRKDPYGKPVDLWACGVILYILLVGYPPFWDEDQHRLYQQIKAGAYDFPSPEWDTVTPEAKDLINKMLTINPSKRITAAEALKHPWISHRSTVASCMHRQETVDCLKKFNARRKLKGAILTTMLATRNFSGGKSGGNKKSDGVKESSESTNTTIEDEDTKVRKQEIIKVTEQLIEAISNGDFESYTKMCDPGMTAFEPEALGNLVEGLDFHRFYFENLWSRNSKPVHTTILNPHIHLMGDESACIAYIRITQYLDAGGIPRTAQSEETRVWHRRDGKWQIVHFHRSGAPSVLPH
Calcium/calmodulin-dependent protein kinase type II subunit delta (Homo sapiens), sequence (Q13557 whole entry): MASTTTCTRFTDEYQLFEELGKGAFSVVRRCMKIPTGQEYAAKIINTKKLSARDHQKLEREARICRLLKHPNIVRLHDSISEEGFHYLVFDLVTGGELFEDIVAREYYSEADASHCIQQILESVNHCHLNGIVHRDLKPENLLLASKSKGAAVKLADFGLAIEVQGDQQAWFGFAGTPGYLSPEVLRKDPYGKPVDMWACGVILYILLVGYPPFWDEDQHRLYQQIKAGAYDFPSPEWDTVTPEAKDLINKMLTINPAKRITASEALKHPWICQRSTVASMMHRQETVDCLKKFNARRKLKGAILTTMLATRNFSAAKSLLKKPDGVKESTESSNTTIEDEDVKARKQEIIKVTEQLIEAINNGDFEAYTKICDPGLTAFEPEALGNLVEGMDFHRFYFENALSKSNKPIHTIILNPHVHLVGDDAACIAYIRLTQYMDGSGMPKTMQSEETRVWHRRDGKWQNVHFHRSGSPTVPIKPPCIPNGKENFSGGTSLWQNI
MAP kinase-activated protein kinase 3 (Homo sapiens), sequence (Q16644 whole entry, looked up): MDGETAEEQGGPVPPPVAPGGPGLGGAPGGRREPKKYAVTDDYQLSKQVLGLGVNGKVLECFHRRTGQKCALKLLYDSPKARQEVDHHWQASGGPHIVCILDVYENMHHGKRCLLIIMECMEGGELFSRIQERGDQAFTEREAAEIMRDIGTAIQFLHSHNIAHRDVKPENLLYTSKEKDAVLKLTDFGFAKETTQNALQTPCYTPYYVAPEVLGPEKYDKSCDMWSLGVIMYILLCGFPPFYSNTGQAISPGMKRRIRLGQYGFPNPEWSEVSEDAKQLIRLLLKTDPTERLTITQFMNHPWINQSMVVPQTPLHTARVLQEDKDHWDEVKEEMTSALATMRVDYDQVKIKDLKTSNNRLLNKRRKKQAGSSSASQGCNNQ

Row | SMILES | inhibition [1] | inhibition [2] | inhibition [3] | inhibition [4] | inhibition [5] | inhibition [6] | inhibition [7] | inhibition [8] | inhibition [9] | inhibition [10] | inhibition [11] | inhibition [12] | inhibition [13] | inhibition [14] | inhibition [15] | inhibition [16] | inhibition [17] | inhibition [18] | inhibition [19] | inhibition [20]
1 | COC(=O)Nc1nc2cc(Oc3cccc(NC(=O)Nc4cc(C(F)(F)F)ccc4F)c3)ccc2[nH]1 | 0.78% | 0.53% | 0.94% | 1.37% | 0.22% | -2.61% | -1.51% | -0.85% | 0.45% | 0.43% | -0.6% | 5.45% | -0.15% | -0.06% | -0.64% | 0% | 1.82% | 1.21% | 1.49% | 0.8%
2 | CS(=O)(=O)CCNCc1ccc(-c2ccc3ncnc(Nc4ccc(OCc5cccc(F)c5)c(C(F)(F)F)c4)c3c2)o1 | 3.37% | 3.17% | 2.68% | 0.52% | -0.06% | 8.99% | 11.5% | 6.84% | 7.75% | 11.7% | 12.3% | 3.73% | 0.98% | 4.67% | 4.5% | 10% | 11.2% | 3.68% | 3.33% | 1.95%
3 | Cc1cc(O)cc(C)c1/C=C/c1cncc(-c2nn[nH]n2)c1 | 3.79% | 4.52% | 4.7% | -0.07% | -1.05% | -7.2% | 2.19% | 3.38% | 5.57% | 3.16% | 3.95% | -1.23% | -3.21% | 2.39% | 1.49% | 6.11% | 4.25% | 4.55% | 5.09% | 5.87%
4 | COc1ccc(-c2ccncc2)cc1C(N)=O | 3.32% | 3.92% | 8.26% | -1.04% | 0.03% | 8.46% | 10.1% | 8.96% | 12.5% | 14% | 12.2% | -0.69% | 3.38% | 5.44% | 6.42% | 9.46% | 12.5% | 2.8% | 4.12% | 3.29%
5 | O=C1NC(=O)C(c2ccc(Cl)cc2)=C1Nc1ccc(Cl)c(C(=O)O)c1 | -3.46% | -2.31% | 1.44% | 0.68% | 0.51% | -0.04% | -1.22% | -2% | -1.93% | -1.53% | -1.43% | -1.2% | -0.41% | -1.23% | -1.83% | -0.48% | -1% | -0.68% | -0.26% | -0.12%
6 | COc1ccccc1Nc1ncc(-c2ccccc2)o1 | 0.2% | 3.81% | 4.92% | 0.89% | -8.72% | -2.97% | -2.91% | -2.63% | -3.53% | -1.69% | -4.43% | 2.18% | 0.52% | -0.33% | -1.84% | 0.93% | 1.35% | 2.73% | 5.68% | 4.5%
